According to PubChem BioAssay AID1159580 (chemical genetic matrix, 2015):
Several values for one entry are separate records, joined by “and”; a condition that tells them apart may be missing. Equal values may be shown once. In all, about 5,500 compounds went through this assay and about 2,000 (36%) were called active. Roughly 18% stayed inconclusive and do not appear here. Cut-off read from the data, not from the text of the source: active = normalized growth mostly below about 0.91 (no sharp cut-off); inconclusive = no clear call, values can overlap the other calls; inactive = mostly above about 0.92. Some of the results follow.

Assay: chemical genetic growth profiling, strain panel (AID 1159580);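 note: tested at 20 µM; growth read once vehicle control cultures reached saturation at 30 °C; 1 = growth at the plate median or of vehicle wells; lower values mean less growth of the strain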
Conditions: growth OD

Measured: normalized growth

CCN(CC)CCNC(=O)COc1ccc(OC)cc1
inactive: S. cerevisiae deletion strains, locus YAL013W, strain DEP1, stronger effect = lower value 1 | S. cerevisiae deletion strains, locus YBR021W, strain FUR4, stronger effect = lower value 1.01 | S. cerevisiae deletion strains, locus YBR229C, strain ROT2, stronger effect = lower value 0.995 | S. cerevisiae deletion strains, locus YCL029C, strain bik1, stronger effect = lower value 0.983 | S. cerevisiae deletion strains, locus YDL035C, strain GPR1, stronger effect = lower value 1.02 | S. cerevisiae deletion strains, locus YDL074C, strain BRE1, stronger effect = lower value 0.989 | S. cerevisiae deletion strains, locus YDL101C, strain DUN1, stronger effect = lower value 0.993 | S. cerevisiae deletion strains, locus YDL134C, strain PPH21, stronger effect = lower value 1.01 | S. cerevisiae deletion strains, locus YDL185W, strain tfp1, stronger effect = lower value 0.964 | S. cerevisiae deletion strains, locus YDL192W, strain arf1, stronger effect = lower value 0.995 | S. cerevisiae deletion strains, locus YDR101C, strain arx1, stronger effect = lower value 0.973 | S. cerevisiae deletion strains, locus YDR150W, strain NUM1, stronger effect = lower value 0.993 | S. cerevisiae deletion strains, locus YDR162C, strain NBP2, stronger effect = lower value 1.01 | S. cerevisiae deletion strains, locus YDR318W, strain mcm21, stronger effect = lower value 0.988 | S. cerevisiae deletion strains, locus YDR388W, stronger effect = lower value 0.997 | S. cerevisiae deletion strains, locus YDR502C, strain sam2, stronger effect = lower value 1.01 | S. cerevisiae deletion strains, locus YEL061C, strain CIN8, stronger effect = lower value 1 | S. cerevisiae deletion strains, locus YER110C, stronger effect = lower value 0.989 | S. cerevisiae deletion strains, locus YER155C, strain BEM2, stronger effect = lower value 0.998 | S. cerevisiae deletion strains, locus YER167W, strain BCK2, stronger effect = lower value 1.01 | S. cerevisiae deletion strains, locus YGL078C, strain dbp3, stronger effect = lower value 0.997 | S. cerevisiae deletion strains, locus YGL086W, strain mad1, stronger effect = lower value 1.02 | S. cerevisiae deletion strains, locus YGL248W, strain PDE1, stronger effect = lower value 0.995 | S. cerevisiae deletion strains, locus YGR078C, strain PAC10, stronger effect = lower value 0.992 | S. cerevisiae deletion strains, locus YGR135W, strain pre9, stronger effect = lower value 1.01 | S. cerevisiae deletion strains, locus YGR229C, strain SMI1, stronger effect = lower value 1.01 | S. cerevisiae deletion strains, locus YGR252W, strain gcn5, stronger effect = lower value 1.15 | S. cerevisiae deletion strains, locus YHR030C, strain SLT2, stronger effect = lower value 0.995 and 0.975 | S. cerevisiae deletion strains, locus YHR079C, strain IRE1 (second series), stronger effect = lower value 0.986 | S. cerevisiae deletion strains, locus YHR079C, strain IRE1, stronger effect = lower value 0.965 | S. cerevisiae deletion strains, locus YHR094C, strain hxt1, stronger effect = lower value 0.981 | S. cerevisiae deletion strains, locus YHR129C, strain ARP1, stronger effect = lower value 0.994 | S. cerevisiae deletion strains, locus YHR200W, strain rpn10, stronger effect = lower value 0.989 | S. cerevisiae deletion strains, locus YIL066C, strain RNR3, stronger effect = lower value 0.999 | S. cerevisiae deletion strains, locus YIL073C, strain SPO22, stronger effect = lower value 0.974 | S. cerevisiae deletion strains, locus YIL125W, strain kgd1, stronger effect = lower value 1 | S. cerevisiae deletion strains, locus YIR030C, strain dcg1, stronger effect = lower value 0.999 | S. cerevisiae deletion strains, locus YJL095W, strain BCK1, stronger effect = lower value 0.983 and 0.978 | S. cerevisiae deletion strains, locus YJL134W, strain LCB3, stronger effect = lower value 0.994 | S. cerevisiae deletion strains, locus YJL168C, strain set2, stronger effect = lower value 0.981 | S. cerevisiae deletion strains, locus YJL187C, strain SWE1 (second series), stronger effect = lower value 0.984 | S. cerevisiae deletion strains, locus YJR043C, strain POL32, stronger effect = lower value 0.971 | S. cerevisiae deletion strains, locus YJR066W, strain TOR1, stronger effect = lower value 0.939 | S. cerevisiae deletion strains, locus YJR075W, strain HOC1, stronger effect = lower value 0.983 | S. cerevisiae deletion strains, locus YKL009W, strain mrt4, stronger effect = lower value 1.02 | S. cerevisiae deletion strains, locus YKL068W, stronger effect = lower value 0.983 | S. cerevisiae deletion strains, locus YKL085W, strain MDH1 (second series), stronger effect = lower value 0.981 | S. cerevisiae deletion strains, locus YKL085W, strain MDH1, stronger effect = lower value 0.981 | S. cerevisiae deletion strains, locus YKL190W, strain CNB1, stronger effect = lower value 0.997 | S. cerevisiae deletion strains, locus YKR001C, strain vps1, stronger effect = lower value 1.02 | S. cerevisiae deletion strains, locus YLR039C, strain RIC1, stronger effect = lower value 1.06 | S. cerevisiae deletion strains, locus YLR058C, strain SHM2, stronger effect = lower value 1 | S. cerevisiae deletion strains, locus YLR102C, strain apc9, stronger effect = lower value 0.991 | S. cerevisiae deletion strains, locus YLR113W, strain HOG1, stronger effect = lower value 0.969 | S. cerevisiae deletion strains, locus YLR262C, strain YPT6, stronger effect = lower value 1.05 | S. cerevisiae deletion strains, locus YLR268W, strain sec22, stronger effect = lower value 0.96 | S. cerevisiae deletion strains, locus YLR330W, strain CHS5, stronger effect = lower value 0.989 | S. cerevisiae deletion strains, locus YLR342W, strain FKS1 (second series), stronger effect = lower value 1.06 | S. cerevisiae deletion strains, locus YLR371W, strain rom2, stronger effect = lower value 0.99 | S. cerevisiae deletion strains, locus YLR418C, strain cdc73, stronger effect = lower value 1.01 | S. cerevisiae deletion strains, locus YML016C, strain PPZ1, stronger effect = lower value 1.01 | S. cerevisiae deletion strains, locus YML032C, strain rad52, stronger effect = lower value 0.97 | S. cerevisiae deletion strains, locus YML124C, strain tub3, stronger effect = lower value 0.996 | S. cerevisiae deletion strains, locus YMR078C, strain ctf18, stronger effect = lower value 0.978 | S. cerevisiae deletion strains, locus YMR223W, strain ubp8, stronger effect = lower value 1.04 | S. cerevisiae deletion strains, locus YMR263W, strain SAP30, stronger effect = lower value 0.982 | S. cerevisiae deletion strains, locus YMR307W, strain GAS1, stronger effect = lower value 1.05 | S. cerevisiae deletion strains, locus YNL067W, strain RPL9B, stronger effect = lower value 0.97 | S. cerevisiae deletion strains, locus YNL128W, strain TEP1, stronger effect = lower value 0.994 | S. cerevisiae deletion strains, locus YNL153C, strain GIM3, stronger effect = lower value 0.988 | S. cerevisiae deletion strains, locus YNL183C, strain NPR1, stronger effect = lower value 0.937 | S. cerevisiae deletion strains, locus YNL233W, strain BNI4, stronger effect = lower value 1.01 | S. cerevisiae deletion strains, locus YNL250W, strain rad50, stronger effect = lower value 0.993 | S. cerevisiae deletion strains, locus YNL271C, strain bni1, stronger effect = lower value 0.987 | S. cerevisiae deletion strains, locus YNL298W, strain CLA4, stronger effect = lower value 0.993 | S. cerevisiae deletion strains, locus YNL307C, strain MCK1, stronger effect = lower value 0.999 | S. cerevisiae deletion strains, locus YNL322C, strain KRE1, stronger effect = lower value 0.992 | S. cerevisiae deletion strains, locus YNR052C, strain pop2, stronger effect = lower value 0.984 | S. cerevisiae deletion strains, locus YOL006C, strain TOP1, stronger effect = lower value 1.01 | S. cerevisiae deletion strains, locus YOL012C, strain htz1 0.754 | S. cerevisiae deletion strains, locus YOL147C, strain pex11, stronger effect = lower value 0.997 | S. cerevisiae deletion strains, locus YOR061W, strain CKA2, stronger effect = lower value 1.01 | S. cerevisiae deletion strains, locus YOR069W, strain VPS5, stronger effect = lower value 0.998 | S. cerevisiae deletion strains, locus YOR136W, strain idh2, stronger effect = lower value 1.01 | S. cerevisiae deletion strains, locus YOR144C, strain elg1, stronger effect = lower value 0.998 | S. cerevisiae deletion strains, locus YOR184W, strain ser1, stronger effect = lower value 0.983 | S. cerevisiae deletion strains, locus YOR231W, strain MKK1, stronger effect = lower value 0.964 | S. cerevisiae deletion strains, locus YOR316C, strain cot1, stronger effect = lower value 0.981 | S. cerevisiae deletion strains, locus YPL055C, strain LGE1, stronger effect = lower value 0.949 | S. cerevisiae deletion strains, locus YPL241C, strain CIN2, stronger effect = lower value 1.01 | S. cerevisiae deletion strains, locus YPL256C, strain CLN2, stronger effect = lower value 0.972 | S. cerevisiae deletion strains, locus YPR119W, strain clb2, stronger effect = lower value 0.99 | S. cerevisiae deletion strains, locus YPR141C, strain kar3, stronger effect = lower value 0.992 | S. cerevisiae deletion strains, locus YPR163C, strain tif3, stronger effect = lower value 0.994 | S. cerevisiae deletion strains, locus YPR167C, strain met16, stronger effect = lower value 0.975 | S. cerevisiae deletion strains, strain wtn01, stronger effect = lower value 0.962 | S. cerevisiae strains, strain wild type, stronger effect = lower value 1
